{
  "source": "PubChem BioAssay (NCATS)",
  "note": "“And” between values parts separate entries of the source, which are not always exact repeats. Equal values may be shown once. Records with an inconclusive call do not appear. More than one record can exist for a structure, and the calls need not agree. Unmarked numbers belong to inactive results. The source made the active and inactive calls. Calls follow the shape of the dose curve; as a rule, active = well fitted cell-killing curve with a large enough effect; inconclusive = small, poorly fitted or top-dose-only effect, or effect the other way; inactive = flat fitted curve, though single readings scatter. % is scaled to controls: 0 for no effect and ±100 for the full control effect; potency is read from the fitted curve at half-maximal effect.",
  "data": [
    {"assay": "qHTS assay for cell viability of HEK293 cells (AID 743288); also: nearly all actives have a fitted effect of over 50% in size", "conditions": "ATP luminescence (CellTiter-Glo), 18 h; max response: hits give low values", "from_the_text": "National Center for Advancing Translational Sciences [NCATS]\nNIH Chemical Genomics Center [NCGC]\nU.S. Environmental Protection Agency [EPA]\nNational Institutes of Environmental Health Sciences [NIEHS]\nNational Toxicology Program [NTP]\nU.S. Food and Drug Administration [FDA]\nThe CellTiter-Glo Luminescent Cell Viability Assay (Promega, Madison, WI) is a homogeneous method to determine the number of viable cells in culture based on quantitation of the ATP present, which signals the presence of metabolically active cells. This cell viability assay was used to screen environmental chemicals in the Hek293 cell line.\nTox21 Assay Protocol Summary:\nCell viability after compound treatment was measured using a luciferase-coupled ATP quantitation assay (CellTiter-Glo viability assay, Promega, Madison, WI) in parental HEK293 cells. Total intracellular ATP content corresponds to the number of metabolically competent cells after compound treatment. The cells were dispensed at 2,000 cells/5 uL/well in 1,536-well white/solid bottom assay plates using a Flying Reagent Dispenser (Aurora Discovery, San Diego, CA). The cells were incubated a minimum of 5 h at 37 C, followed by the addition of 23 nL of compounds dissolved in DMSO, positive controls or DMSO only using a pintool work station (Kalypsys, San Diego, CA). The assay plates were incubated for 18 h at 37 C, followed by the addition of 5 uL/well of CellTiter-Glo reagent. After 30 min incubation at room temperature, the luminescence intensity of the plates was measured using a ViewLux plate reader (PerkinElmer, Shelton, CT).", "values": [
      {"molecule": "N[C@@H](Cc1ccc(N(CCCl)CCCl)cc1)C(=O)O", "Potency": "50.1 µM (active)"},
      {"molecule": "CNCC(O)c1ccc(O)cc1", "note": "(stereo unspecified)", "max response": "-7.41%"},
      {"molecule": "C[C@H]1O[C@@H](O[C@H]2[C@@H](O)C[C@H](O[C@H]3[C@@H](O)C[C@H](O[C@H]4CC[C@@]5(C)[C@H](CC[C@@H]6[C@@H]5CC[C@]5(C)[C@@H](C7=CC(=O)OC7)CC[C@]65O)C4)O[C@@H]3C)O[C@@H]2C)C[C@H](O)[C@@H]1O", "Potency": "0.0562 µM (active)"},
      {"molecule": "Oc1cccc2cccnc12", "max response": "-19.7%"},
      {"molecule": "C[C@]12CCC(=O)C(O)=C1CC[C@@H]1[C@@H]2CC[C@]2(C)C(=O)CC[C@@H]12", "max response": "-3.27%"},
      {"molecule": "CCCC(C)(COC(N)=O)COC(=O)NC(C)C", "note": "(stereo unspecified)", "max response": "-8.51% and -1.5%"},
      {"molecule": "Cc1cc(SCc2sc(-c3ccc(C(F)(F)F)c(F)c3)nc2C)ccc1OCC(=O)O", "max response": "-13%"},
      {"molecule": "CCOP(=S)(OCC)Oc1cc(C)nc(C(C)C)n1", "max response": "0.702% and -4.39%"},
      {"molecule": "Clc1ccc(COC(Cn2ccnc2)c2ccc(Cl)cc2Cl)cc1", "note": "(stereo unspecified)", "max response": "-21%"},
      {"molecule": "C[C@@H]1O[C@@H](O[C@H]2C[C@@H](O)[C@]3(CO)[C@H]4[C@H](O)C[C@]5(C)[C@@H](C6=CC(=O)OC6)CC[C@]5(O)[C@@H]4CC[C@]3(O)C2)[C@H](O)[C@H](O)[C@H]1O", "Potency": "0.0631 µM (active)"},
      {"molecule": "Oc1ccc(Cl)cc1Cc1ccccc1", "max response": "-10.2% and -5.38%"},
      {"molecule": "OCCOc1ccccc1", "max response": "-3.53% and -2.57% and -13.5%"},
      {"molecule": "NCC(O)c1ccc(O)cc1", "note": "(stereo unspecified)", "max response": "1.63%"},
      {"molecule": "O=c1oc2ccccc2c(O)c1C(CC(O)c1ccc(-c2ccc(Br)cc2)cc1)c1ccccc1", "note": "(stereo unspecified)", "max response": "-5.59%"},
      {"molecule": "c1ccc2c(c1)Nc1ccccc1S2", "max response": "-11.4% and -9%"},
      {"molecule": "O=c1[nH]c2ccccc2n1C1CCN(CCCC(c2ccc(F)cc2)c2ccc(F)cc2)CC1", "Potency": "50.1 µM (active)"},
      {"molecule": "Oc1ccccc1-c1ccccc1", "max response": "-4.38% and -13.9% and 2.52%", "Potency": "891 µM (active)"},
      {"molecule": "C[C@]12C/C(=C/O)C(=O)C[C@@H]1CC[C@@H]1[C@@H]2CC[C@@]2(C)[C@H]1CC[C@]2(C)O", "max response": "-10.8% and -7.35%"},
      {"molecule": "CC(C)(C)CC(C)(C)c1ccc(O)cc1", "max response": "-15.6%"},
      {"molecule": "Nc1ccncc1", "max response": "-3.71%"}
    ]}
  ]
}
